A selection: hits, their analogues and other compounds. The true share with any hit is near 2.4%.
D2 antagonist – HTS Assay for Allosteric Antagonists of the Human D2 Dopamine Receptor: Primary Screen for Antagonists. 340,000 tested, 2% active. AID 485344, 2010. HEK293 TREx D2 cells, calcium flux, dopamine EC80. inhibition, % at 10 µM; in the data active = inhibition above about 30%; inactive = below that, where a call was filed; also: 0% is about no effect
Target sequence (P14416 whole entry, looked up): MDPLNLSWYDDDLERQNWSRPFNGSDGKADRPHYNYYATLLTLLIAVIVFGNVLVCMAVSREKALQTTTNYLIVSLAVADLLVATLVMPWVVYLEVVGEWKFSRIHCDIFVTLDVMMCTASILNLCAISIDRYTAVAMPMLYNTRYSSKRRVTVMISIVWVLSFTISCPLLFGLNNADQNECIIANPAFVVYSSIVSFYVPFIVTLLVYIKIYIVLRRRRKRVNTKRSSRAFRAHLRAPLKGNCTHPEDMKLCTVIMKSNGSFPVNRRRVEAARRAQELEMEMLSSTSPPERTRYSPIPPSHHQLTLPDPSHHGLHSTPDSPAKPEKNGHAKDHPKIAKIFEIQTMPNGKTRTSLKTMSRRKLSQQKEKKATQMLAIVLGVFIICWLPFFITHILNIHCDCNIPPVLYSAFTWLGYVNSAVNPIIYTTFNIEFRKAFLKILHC
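HEK293 T-REx D2 cells, tet-induced, calcium dye no-wash. Cpd pintool add, 180 s kinetic, then EC80 DA, 180 s kinetic. Ca flux read.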
D2 PAM-1 – HTS Assay for Positive Allosteric Modulators of the Human D2 Dopamine Receptor: Primary Screen for Potentiators; D(2) dopamine receptor (Homo sapiens), P14416; HEK293 T-REx D2, calcium flux, EC20 dopamine potentiation; potentiation, % at 10 µM; 340,000 tested, 0.34% active;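 active = potentiation over 3 SD above the plate norm, cut at about 30% in these data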; also: 0% is about no effect
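Potentiation of an EC20 dopamine calcium response measured kinetically over 180 s, after a preceding 180 s compound-only read flagging agonists. Cells: inducible Hek293 Trex D2 line, 4000/well, cultured overnight at 30 C before dye loading.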
D2 PAM-2 – Beta-Arrestin HTS for Positive Allosteric Modulators of the Human D2 Dopamine Receptor: Potentiators. DiscoveRx D2 beta-arrestin cells, luminescence, 90 min; 100% = 57 uM dopamine signal. potentiation, % (concentration not given with the values). 360,000 tested, 0.23% active. AID 624464, 2012; in the data active = potentiation above about 50%
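PathHunter D2 cells, attached overnight at 37 deg C, received compound in DMSO plus dopamine at EC20 (50 nM final) for 90 min at 37 deg C. Beta-arrestin recruitment was read as luminescence after 1 h with detection reagent at ambient temperature.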
D2 ag-1 – Beta-Arrestin HTS for Positive Allosteric Modulators of the Human D2 Dopamine Receptor: Agonists; D(2) dopamine receptor (Homo sapiens), P14416; DiscoveRx PathHunter D2 beta-arrestin, luminescence, 90 min; 100% = 57 uM dopamine signal; activation, % (test concentration not listed); 360,000 tested, 0.084% active; AID 624465, 2012; in the data active = activation above about 40%
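Agonist mode: compounds alone added to overnight-plated D2 PathHunter cells for 90 min at 37 C, with 57 uM final dopamine (EC100) defining full response. Beta-arrestin recruitment detected by chemiluminescent reagent, read after 1 h at ambient temperature.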
D2 ag-2 – HTS Assay for Allosteric Agonists of the Human D2 Dopamine Receptor: Primary Screen for Agonists; D(2) dopamine receptor (Homo sapiens), P14416; HEK293 T-REx D2 cells, calcium flux agonist mode; activation, % at 2 µM; 340,000 tested, 0.53% active;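 active = activation over 3 SD above normal in the single-dose calcium agonist read, cut at about 30% in these data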; also: 0% is about no effect
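Agonism is scored from calcium flux in a force-coupled, inducible HEK293 cell line expressing D2, read kinetically for 180 s after compound addition against dopamine controls.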
* marks the source's active call; other numbers are inactive results; ? = inconclusive; / = not tested or not shown.

SMILES	D2 antagonist	D2 PAM-1	D2 PAM-2	D2 ag-1	D2 ag-2
Cc1cc(NC(=S)N(CCN2CCCCC2)Cc2ccco2)ccc1Cl	35*	-21	-13	-1	-7
CCCCCOc1ccc(/C=C/C(=O)Nc2sc(C)c(C)c2C(=O)OCC)cc1OC	/	-4	/	/	/
CC1Cc2ccccc2N1C(=O)CSc1nnc2n1C(C)(C)Cc1ccccc1-2 (stereo not drawn)	1	34*	-12	-3	-1
CN1CCC(N(C)S(=O)(=O)c2ccc(F)cc2F)CC1	33*	-8	-15	-2	2
Clc1ccc(OCCNCCc2ccccc2)cc1	54*	-22	-6	0	3
Cc1cc(=O)nc2c3ccccc3n(C(C)C(=O)Nc3cc(F)ccc3F)n12 (stereo not drawn)	/	/	-11	-2	/
CC(C)N1CCc2c(sc(NC(=S)NC(=O)c3ccccc3)c2C#N)C1	1	1	-9	-9	3
CCOc1ccc(C(=O)CCC(=O)NNC(=O)CCN2CCN(c3ccccc3)CC2)cc1	/	/	-13	10	/
CCOC(=O)C1CCCN(C(=O)c2ccc(-c3ccccc3)cc2)CC1 (stereo not drawn)	/	/	-3	1	/
CCOC(=O)C1CCN(C/C=C/c2ccccc2OC)CC1	18	-20	-10	-4	4
O=C(CN1C(=O)NC(Cc2ccccc2)C1=O)Nc1ccc(F)cc1 (stereo not drawn)	-14	-3	-1	1	0
CC(NC(=O)Cn1cnnn1)c1cccc(C(F)(F)F)c1 (stereo not drawn)	-18	38*	-4	1	-2
C=Cc1ccc(CSc2nc(-c3ccccc3C)nc3c2Cc2c(CO)cnc(C)c2O3)cc1	/	1	/	/	/
CCCCOc1ccccc1CC1C(=O)Nc2ccc(Br)cc21 (stereo not drawn)	/	16	/	/	-1
CCc1ccc(-c2nc(CS(=O)CC(=O)NCCCN3CCC(C)CC3)c(C)o2)cc1 (stereo not drawn)	30*	-9	-24	-7	0
CCc1ccc(CNC(=O)c2ccc(OC)c(OC3CCN(C(C)C)CC3)c2)nc1	42*	-10	-23	4	1
CCc1cc2ccc(OC)cc2nc1SCC(=O)Nc1cc(C)on1	-12	3	-14	-1	0
Cc1nn(CC(C)C)c(=S)[nH]c1=O	32*	14	-15	-4	0
C/C(=N\N=C1/SC(CC(=O)O)C(=O)N1c1ccccc1)c1ccc(C)cc1 (stereo not drawn)	30*	-15	-6	-2	-3
Cc1nn(C(=O)c2cccc(Cl)c2)c(C)c1S(=O)(=O)N1CCOCC1	/	-4	/	/	0
Cc1cc(F)c(F)c(C(=O)N2CCCCC2C)c1Cl (stereo not drawn)	-31	1	-6	-1	0
O=C(CN1C(=O)C(=O)N(C2CCCC2)C1=O)Nc1ccc(Cl)cc1C(F)(F)F	2	-6	-16	-5	0
CCN1C=C(Cc2ccccc2C)C2=C(C1)C(c1ccccc1C)C(C#N)=C(N)O2 (stereo not drawn)	/	0	-34	0	/
Cc1[nH]n2c(=O)cc(Cc3ccccc3)nc2c1C#N	42*	1	-1	-3	1
COc1ccc(C(=O)OCC(=O)N2CCN(C(=O)c3ccco3)CC2)c(OC)c1OC	/	/	-7	0	/
SMILES	D2 antagonist	D2 PAM-1	D2 PAM-2	D2 ag-1	D2 ag-2
Cc1cccc(-n2c(-c3ccco3)nc3nc4ccccc4nc32)c1	70*	-3	/	/	-1
O=C(CSc1ncc(-c2ccccc2)nn1)NCc1ccco1	18	-4	-5	-1	0
COc1ccc(C)cc1NC(=O)CN1CCN(S(=O)(=O)c2ccc(Br)cc2)CC1	34*	2	4	0	0
Cc1cc(NC(=O)c2cc(-c3ccccc3Cl)nc3ccccc23)no1	-11	32*	-10	-3	-1
Fc1ccc(-c2cc(-c3nc(-c4ccccc4)no3)[nH]n2)cc1	/	-4	/	/	0
O=C(C1CC(=O)N(c2ccc(F)cc2)C1)N1CCC(c2nc3ccccc3[nH]2)CC1 (stereo not drawn)	-13	-20	-10	1	0
CC(=O)CCn1c(=O)n(CCC(C)=O)c(=O)n(CCC(C)=O)c1=O	24	36*	-5	0	-1
O=[N+]([O-])c1cc(-c2nnc(C34CC5CC(CC(C5)C3)C4)o2)cc([N+](=O)[O-])c1	-6	-1	145*	?	-1
CCCN(CC(=O)Nc1ccccc1C)C(=O)c1ccc(S(=O)(=O)N2CCCCC2)cc1	5	-8	-30	-2	-1
COc1ccccc1N1CCN(CCC(=O)Nc2cccc(Cl)c2)CC1	96*	-39	-26	-2	36*
CCC(C)NC(=O)Cn1cc(S(=O)(=O)N2CCCC2)c(S(=O)(=O)N2CCCC2)c1 (stereo not drawn)	9	-3	1	-5	-1
CC(C)C(NC(=O)C12CC3CC(CC(C3)C1)C2)C(=O)NC1=NCCS1 (stereo not drawn)	-6	15	/	/	0
N#Cc1sc2nc(-c3ccccc3)cc(-c3ccco3)c2c1N	62*	0	-6	-2	0
Cc1cc(C)n2nc(SCc3nnc(-c4ccccc4Br)o3)nc2n1	-8	44*	-1	-3	2
Cc1cccc(Nc2nc(Nc3cccc(C)c3)nc(N3CCOCC3)n2)c1	/	9	/	/	-1
N/C(=N\OC(=O)c1cccc(Cl)c1)c1ccncc1	-1	4	16	?	0
COc1ccc(O)c(C(=O)c2cc(C(=O)NCCc3ccccc3)c(=O)n(CCc3ccccc3)c2)c1	-8	4	69*	14	2
S=C1SCN(Cc2ccccn2)CN1Cc1ccco1	36*	-4	-4	2	1
COc1ccc2[nH]cc(/C=C/C(=O)c3ccccc3)c2c1	/	/	-10	-4	/
Cc1ccc(CCNC(=O)Cc2ccc(NC3=NC4CS(=O)(=O)CC4S3)cc2)cc1 (stereo not drawn)	38*	-4	-5	-6	0
CCCOc1ccc(C(=O)NC2CCSc3ccccc32)cc1 (stereo not drawn)	36*	6	-4	1	-1
O=C(Nc1ccc(F)cc1F)c1cc(-c2ccc(Cl)cc2)on1	/	-7	/	/	0
Cc1cccc(C)c1NC(=O)C(=O)NCC(c1ccc2c(c1)OCO2)N1CCOCC1 (stereo not drawn)	/	9	/	/	1
CCN(CC)C(=O)C1=C(C)N(Cc2ccccc2)C(=O)C(CC(=O)NC2CC2)C1 (stereo not drawn)	/	/	6	-7	/

Screening data (PubChem BioAssay)
